Consider 8 compounds from PubChem BioAssay (NCI).

Among the test systems are NCI-H23 lung; NCI-H322M lung; HOP-62 NSCLC; NCI-H460 lung; HOP-92 NSCLC; NCI-H522 lung; A549/ATCC NSCLC; 786-0 renal; COLO 205 colon; DU-145 prostate; K-562 leukemia; MALME-3M melanoma; MDA-MB-231 breast; RXF 393 renal; SF-268 CNS; SF-295 CNS; SF-539 CNS; UACC-257 melanoma; M14 melanoma.
What all share (assay): NCI-60 one-dose screen, 48 h (100 = growth as untreated, 0 = no growth, -100 = all killed)
What all share (conditions): 10 µM unless noted

The panel holds about 83,000 compounds, 20% with a hit somewhere; the sample as a whole holds those more often.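 Plates (96-well) were seeded with cells, treated with compound at one concentration, and incubated for 48 hours before percent growth was determined.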 Values without a mark were called inactive. The source made the active and inactive calls. The calls were made as follows: active = growth percent below 10; inactive = the rest.

Regarding `COc1cc(-c2nc3ccccc3s2)ccc1OCc1nc2n(n1)S(=O)(=O)c1ccccc1N2C`, the growth in the experiment with NCI-H23 lung was 92.7%; with NCI-H322M lung, 68.9%; with HOP-62 NSCLC it was 46.1%; in the experiment on NCI-H460 lung, 101%; in the experiment with HOP-92 NSCLC, 1.17% (active); in the experiment on NCI-H522 lung, 60.7%. Further, the growth with A549/ATCC NSCLC was 91.1%; in the experiment with 786-0 renal it was 62.1%; with COLO 205 colon, 102%; in the experiment with DU-145 prostate, 87.7%; with K-562 leukemia, 71.1%; in the experiment on MALME-3M melanoma, 39.4%. Moreover, the growth in the experiment on MDA-MB-231 breast is 84.6%; with RXF 393 renal, 58.3%; with SF-268 CNS it was 94.4%; with SF-295 CNS, 61.3%; in the experiment on SF-539 CNS, 52.4%; in the experiment on UACC-257 melanoma, 104%. For the same compound, in the experiment with M14 melanoma, the growth was 76.8%.
Regarding `O=S(=O)(Nc1cccc2cc(OS(=O)(=O)c3ccccc3)ccc12)c1ccccc1`, the growth was 73.8% in the experiment on NCI-H23 lung; 90.1% with NCI-H322M lung; 46.3% in the experiment with HOP-62 NSCLC; 29.7% with NCI-H460 lung; 57.6% with HOP-92 NSCLC; 40.5% in the experiment with NCI-H522 lung. The growth was 57.1% with A549/ATCC NSCLC; 81.2% in the experiment with 786-0 renal; 51.9% with COLO 205 colon; 92% in the experiment with DU-145 prostate; 25.2% with K-562 leukemia; 56.2% with MALME-3M melanoma. In addition, the growth was 76.4% with MDA-MB-231 breast; 86.5% with RXF 393 renal; 74.2% with SF-268 CNS; 59.3% with SF-295 CNS; 63.4% with SF-539 CNS; 75.6% with UACC-257 melanoma. Moreover, the growth in the experiment with M14 melanoma is 40.3%.
On to `C=CCOc1ccc(/C(Cl)=N/N=C(\Cl)c2cc(OC)c(OC)c(OC)c2)cc1`, for which the growth was 64.9% in the experiment on NCI-H23 lung; 97.4% in the experiment with NCI-H322M lung; 79.7% in the experiment on HOP-62 NSCLC; 48% in the experiment on NCI-H460 lung; 65.1% with HOP-92 NSCLC; 37.9% with NCI-H522 lung. Besides, the growth was 59.5% in the experiment with A549/ATCC NSCLC; 98.1% with 786-0 renal; 72.2% with COLO 205 colon; 70% with DU-145 prostate; 69.4% in the experiment with K-562 leukemia; 90.9% in the experiment on MALME-3M melanoma. Moreover, the growth in the experiment with MDA-MB-231 breast was 82.4%; in the experiment on RXF 393 renal, 58.7%; in the experiment on SF-268 CNS, 85.5%; with SF-295 CNS, 87.9%; in the experiment on SF-539 CNS it was 88.8%; in the experiment with UACC-257 melanoma, 53.3%. Further, the growth in the experiment on M14 melanoma was 73.4%.
On to `Cc1cc[n+](CCCC[n+]2ccc(C)cc2)cc1`, for which the growth is 96% with NCI-H23 lung; 97.1% in the experiment on NCI-H322M lung; 108% in the experiment on HOP-62 NSCLC; 108% in the experiment with NCI-H460 lung; 74.3% in the experiment with HOP-92 NSCLC; 120% in the experiment on NCI-H522 lung. The growth in the experiment on A549/ATCC NSCLC was 104%; in the experiment on 786-0 renal, 95.8%; in the experiment with DU-145 prostate, 101%; in the experiment on K-562 leukemia, 109%; in the experiment on MALME-3M melanoma, 97.6%; in the experiment with MDA-MB-231 breast, 105%. For the same compound, the growth with RXF 393 renal is 106%; in the experiment on SF-268 CNS, 102%; in the experiment with SF-295 CNS it was 103%; in the experiment with SF-539 CNS it was 102%; in the experiment with UACC-257 melanoma, 111%; in the experiment on M14 melanoma, 95.4%.
`Cc1ccc2c(C3C(C#N)=C(N)Oc4cc5ccccc5cc43)cc(=O)oc2c1` (stereo not drawn): the growth was 41% in the experiment with NCI-H23 lung; 42.7% with NCI-H322M lung; 30.1% in the experiment with HOP-62 NSCLC; 12.5% in the experiment with NCI-H460 lung; 75.7% in the experiment with HOP-92 NSCLC; 7.76% (active) in the experiment with NCI-H522 lung. Besides, the growth is 25.1% with A549/ATCC NSCLC; 26.2% in the experiment with 786-0 renal; 2.72% (active) with COLO 205 colon; 16% with DU-145 prostate; 66.4% with MALME-3M melanoma; 50.6% in the experiment on MDA-MB-231 breast. Besides, the growth in the experiment with RXF 393 renal is -11% (active); in the experiment with SF-268 CNS, 54.6%; in the experiment on SF-295 CNS it was 9.32% (active); with SF-539 CNS, 2.31% (active); in the experiment on UACC-257 melanoma it was 67.8%; in the experiment on M14 melanoma it was 0.37% (active).
Take `C=C1C(=O)O[C@H]2[C@H]1CC/C(COC(=O)n1ccnc1C)=C\CC[C@@]1(C)O[C@@H]21`: the growth in the experiment with NCI-H23 lung is 98.7%; with NCI-H322M lung, 98.3%; in the experiment on HOP-62 NSCLC it was 99.4%; in the experiment on NCI-H460 lung, 105%; with HOP-92 NSCLC, 106%; in the experiment on NCI-H522 lung it was 66.3%. Besides, the growth was 89.3% with A549/ATCC NSCLC; 95.7% with 786-0 renal; 89.8% with COLO 205 colon; 93.2% in the experiment on DU-145 prostate; 95.4% in the experiment with K-562 leukemia; 92.6% with MALME-3M melanoma. The growth is 106% in the experiment with MDA-MB-231 breast; 96.2% in the experiment with RXF 393 renal; 101% in the experiment with SF-268 CNS; 104% with SF-295 CNS; 101% with SF-539 CNS; 75.1% in the experiment with UACC-257 melanoma. Also, the growth in the experiment on M14 melanoma is 91%.
On to `NC(N)=N/N=C/c1ccc([N+](=O)[O-])cc1`, for which the growth is 91.4% in the experiment with NCI-H23 lung; 93.5% with NCI-H322M lung; 104% in the experiment on HOP-62 NSCLC; 104% in the experiment with NCI-H460 lung; 104% in the experiment on HOP-92 NSCLC; 107% in the experiment on NCI-H522 lung. Further, the growth in the experiment on A549/ATCC NSCLC is 109%; with 786-0 renal, 103%; with COLO 205 colon, 113%; with DU-145 prostate it was 125%; with K-562 leukemia, 117%; with MALME-3M melanoma, 103%. Besides, the growth in the experiment on MDA-MB-231 breast is 101%; in the experiment on RXF 393 renal it was 102%; with SF-268 CNS, 103%; in the experiment on SF-295 CNS, 91.3%; with SF-539 CNS, 105%; in the experiment on UACC-257 melanoma, 102%.
Turning to `FC(F)(F)c1cn(CC2CNC2)c2ncnc(Cl)c12`, the growth was 104% in the experiment on NCI-H23 lung; 111% with NCI-H322M lung; 102% in the experiment with HOP-62 NSCLC; 105% with NCI-H460 lung; 114% with HOP-92 NSCLC; 89.7% with NCI-H522 lung. Moreover, the growth with A549/ATCC NSCLC is 94.3%; in the experiment with 786-0 renal, 107%; with COLO 205 colon, 106%; in the experiment on DU-145 prostate, 108%; with MALME-3M melanoma it was 122%; with MDA-MB-231 breast, 100%. For the same compound, the growth in the experiment on RXF 393 renal is 112%; in the experiment with SF-268 CNS it was 99.2%; with SF-295 CNS, 100%; in the experiment with SF-539 CNS, 109%; with UACC-257 melanoma, 85.6%; with M14 melanoma it was 109%.
